Test results from PubChem BioAssay (NCATS).
Results filed as inconclusive are left out. Activity calls are given as the source filed them. Calls come from the whole dose curve; as a rule, active = well fitted inhibition curve with a large enough effect; inconclusive = small, poorly fitted or top-dose-only effect; inactive = flat fitted curve, though single readings scatter.

The molecules below were run on CP203 (assay: qHTS profiling for inhibitors of Plasmodium falciparum proliferation (AID 504749; note: nearly all actives have a fitted effect of over 60% in size;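 for activity, negative = inhibition: 0% = DMSO vehicle and full inhibition = artemisinin control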)). Conditions: P. falciparum in erythrocytes, SYBR Green DNA, 72 h; series mostly up to 28.7 µM; activity, negative = inhibition: at the top concentration.
Text: NIH National Institute of Allergy and Infectious Diseases [NIAID] NIH Chemical Genomics Center [NCGC] MLPCN Grant: None Assay Provider: Xinzhuan Su, NIAID NCGC Assay Overview: Plasmodium falciparum is a virulent malarial parasite that kills 1-2 million people worldwide each year. Transmitted by mosquitoes, the sporozoite form of the parasite enters the blood stream to infect hepatocytes, where they become merozoites that infect red blood cells (erythrocytes). Within erythrocytes, merozoites begin a […] cycle of growth and division, after which the parasite is released to infect new red blood cells. Gametocytes, which form within erythrocytes as well, circulate in the bloodstream and are ingested by the mosquito, thereby completing the life cycle. To profile malarial isolates for differential chemical responses and to identify inhibitors of malarial growth, an assay that measures P. falciparum growth and replication within erythrocytes was employed. This assay uses a DNA binding fluorescent dye (SYBR Green) to detect parasite DNA following cell lysis. Because mature erythrocytes lack DNA, only Plasmodium-derived DNA is detected.
NCGC Assay Protocol Summary: The SYBR Green viability assay was adapted from a method described previously (Plouffe et al., 2008). For screening 3 ul culture medium was dispensed into 1536 well black clear bottom plates (Aurora Biotechnologies) using a Multidrop Combi (Thermo Fisher Scientific Inc.), 23 nL compounds in DMSO were added by a pin tool (Kalypsys), and 5 ul of erythrocytes infected with P. falciparum (0.3% parasitemia, 2.5% hematocrit final concentration) were added. The plates were incubated at 37 C in a humidified incubator in 5% CO2 for 72 h, and 2 ul lysis buffer (20 mM Tris HCl, 10 mM EDTA, 0.16% saponin, 1.6% triton X, 10X SYBR Green I supplied as 10,000X […] by Invitrogen) was added to each well. The plates were mixed for 25 sec with gentle shaking and incubated overnight at room temperature in the dark. The following morning, fluorescence intensity at 485(14) nm excitation and 535(25) nm emission wavelengths was measured on an EnVision (Perkin Elmer) plate reader. Plate reads were normalized relative to the control inhibitor (0.29 uM artemisinin) and vehicle (DMSO) wells present on each plate and then corrected by an algorithm using vehicle-only control plates at the beginning and end of the compound plate stack.
Potency is the fitted concentration of half-maximal effect.

Row | Compound | Potency | activity, negative = inhibition
1 | CCCCCCCCNC(C)C(O)c1ccc(SC(C)C)cc1 (stereo not given) | 1.69 µM (active) | 
2 | Nc1ccc(S(=O)(=O)Nc2cnc3ccccc3n2)cc1 |  | -1.83% (inactive)
3 | COc1cc(C(=S)N2CCOCC2)ccc1O |  | 5.5% (inactive)
4 | O=C(O)C(Cc1cc(I)c(O)c(I)c1)c1ccccc1 (stereo not given) |  | 4.94% (inactive)
5 | O=C(Nc1ccc([N+](=O)[O-])cc1)Nc1ccc([N+](=O)[O-])cc1 |  | -2.39% (inactive)
6 | CCN(CC)CCOC(=O)C1(c2ccccc2)CCCC1 | 10.7 µM (active) | 
7 | O[C@@H](c1cc(C(F)(F)F)nc2c(C(F)(F)F)cccc12)[C@H]1CCCCN1 | 0.0849 µM (active) | 
8 | CCOc1ccccc1OCCN[C@H](C)Cc1ccc(OC)c(S(N)(=O)=O)c1 |  | 0.938% (inactive)
9 | O=C(Oc1cccc2cccnc12)c1ccccc1 |  | -12.1% (inactive)
10 | COc1ccccc1N1CCN(CCCCNC(=O)c2ccc(-c3ccc(C(C)=O)cc3)cc2)CC1 |  | -4.75% (inactive)
11 | C#C[C@]1(OC(C)=O)CC[C@H]2[C@@H]3CCC4=C/C(=N/O)CC[C@@H]4[C@H]3CC[C@@]21CC |  | -2.71% (inactive)
12 | COP(=O)(OC)OC(c1ccc(Cl)cc1)P(=O)(OC)OC (stereo not given) |  | 3.95% (inactive)
13 | CC(=O)NO |  | 0.854% (inactive)
14 | O=C(Nc1cccc(C2=NCCN2)c1)Nc1cccc(C2=NCCN2)c1 | 15.1 µM (active) | 
15 | CC1(COc2ccc(CC3SC(=O)NC3=O)cc2)CCCCC1 (stereo not given) |  | -8.76% (inactive)
16 | O=C(O)C1(C(=O)O)CCC1.[NH2-].[NH2-].[Pt+2] |  | -2.46% (inactive)
17 | NCCNc1cccc2ccccc12 |  | -15.4% (inactive)
18 | CC[N+](C)(CC)CCOC(=O)C(O)(c1ccccc1)C1CCCCC1 (stereo not given) |  | -1.01% (inactive)
19 | CC(=O)NCCCCCC(=O)O |  | -14.6% (inactive)
20 | O=S(=O)(O)c1ccc(O)cc1 |  | -0.768% (inactive)

Row | Compound | Potency | activity, negative = inhibition
21 | CC(C)Cn1cnc2c1c(=O)n(C)c(=O)n2C |  | -1.95% (inactive)
22 | NCCNC(=O)c1ccc(Cl)cn1 |  | 0.154% (inactive)
23 | CCOC(=O)c1c(N)sc2c1CCN(Cc1ccccc1)C2 | 4.26 µM (active) | 
24 | CCN(CC)CCNC(=O)c1cc(Br)c(N)cc1OC |  | -4.77% (inactive)
25 | COc1cc(N)c(Cl)cc1C(=O)NC1CCN(Cc2ccccc2)CC1 |  | -4.01% [at 12.8 µM] (inactive)
26 | CCCCCCCCCCCCCCCC(=O)O |  | -0.442% (inactive)
27 | CCC1Nc2cc(Cl)c(S(N)(=O)=O)cc2S(=O)(=O)N1 (stereo not given) |  | 1.49% (inactive)
28 | O=C(c1ccc(F)cc1)C1CCN(CCn2c(=S)[nH]c3ccccc3c2=O)CC1 | 6.01 µM (active) | 
29 | CCCCN=C(N)N=C(N)N |  | 7.16% (inactive)
30 | CN(Cc1ccc(C(C)(C)C)cc1)Cc1cccc2ccccc12 |  | -8.27% (inactive)
31 | COc1ccc(C(Cl)=C(c2ccc(OC)cc2)c2ccc(OC)cc2)cc1 |  | -11.3% (inactive)
32 | OC1C(O)C(O)C(O)C(O)C1O (stereo not given) |  | 4.18% (inactive)
33 | CC(C)(C)NC[C@H](O)COc1cccc2c1CCCC2=O |  | 0.586% [at 12.8 µM] (inactive)
34 | FC1(F)C(F)(F)C(F)(F)C2(F)C(F)(F)C(F)(F)C(F)(F)C(F)(F)C2(F)C1(F)F (stereo not given) |  | 2.37% (inactive)
35 | CN1CCN(C2=Nc3cc(F)ccc3Cc3ccccc32)CC1 |  | -22.3% (inactive)
36 | CCN(CC)CCNC(=O)COc1ccc(OC)cc1 |  | -7.36% (inactive)
37 | Oc1ccccc1C=NCc1ccccc1 |  | 3.03% (inactive)
38 | O=C(O)c1ccc(S(=O)(=O)N(Cl)Cl)cc1 |  | -0.859% (inactive)
39 | Nc1ccc(C(=O)NCC(=O)O)cc1 |  | 2.34% [at 12.8 µM] (inactive)
40 | Nc1ccc(S(=O)(=O)NCc2ccccc2)cc1 |  | 8.46% (inactive)
